Results published in PubChem BioAssay (EPA / NIEHS).
Active and inactive are the calls of the source. Rule for the calls: active = hit-call score of the fitted dose curve at least 0.9, where 1 is the maximum; inactive = score below 0.9.

What was measured:
[1] = read-out: Macrophage colony-stimulating factor (MCSF), CSF1 (gene 1435); assay: BSK_hDFCGF_MCSF: BioMAP Diversity Plus: hDFCGF Assay for Macrophage colony-stimulating factor (MCSF) Biomarker Activity (AID 2283060); settings: primary human foreskin fibroblasts; actives raise or lower the signal
Procedure, shortened: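 Human foreskin fibroblast primary cultures; M-CSF measured by ELISA 24 hours after chemical dosing. Bidirectional fitting relative to DMSO, with overt cytotoxicity tracked by parallel SRB total-protein staining (0.1% SRB, 10% TCA fixation, 560 nm).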

[2] = BSK_hDFCGF_SRB: Viability Assessment in the BioMAP Diversity Plus: hDFCGF Assay (AID 2283061); settings: primary human foreskin fibroblasts;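 note: cells exposed to compound for 24 h before the read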
Procedure, shortened: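 Human foreskin fibroblasts in 96-well plates were treated 24 h. Total protein was measured by 0.1% SRB staining after 10% TCA fixation, read at 560 nm. Data were fitted bidirectionally against DMSO.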

[3] = read-out: Monokine induced gamma interferon (MIG), CXCL9 (gene 4283); assay: BSK_hDFCGF_MIG: BioMAP Diversity Plus: hDFCGF Assay for Monokine induced gamma interferon (MIG) Biomarker Activity (AID 2283063); settings: primary human foreskin fibroblasts; actives raise or lower the signal
Procedure, shortened: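 MIG/CXCL9 measured by ELISA 24 h after dosing primary human skin fibroblasts. Activity fitted in both directions against DMSO controls. Cytotoxicity was checked in parallel cultures by SRB staining read at 560 nm.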

[4] = read-out: Matrix Metallopeptidase 1 (MMP1), MMP1 (gene 4312); assay: BSK_hDFCGF_MMP1: BioMAP Diversity Plus: hDFCGF Assay for Matrix Metallopeptidase 1 (MMP1) Biomarker Activity (AID 2283064); settings: primary human foreskin fibroblasts; actives raise or lower the signal
Procedure, shortened: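 ELISA read-out of MMP1 from human foreskin fibroblasts (primary skin cells), 24 h post-dose. Gain or loss of signal was fitted bidirectionally versus DMSO negative control; cytotoxicity was checked by SRB in parallel cultures.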

[5] = read-out: Vascular cell adhesion molecule 1 (VCAM1), VCAM1 (gene 7412); assay: BSK_hDFCGF_VCAM1: BioMAP Diversity Plus: hDFCGF Assay for Vascular cell adhesion molecule 1 (VCAM1) Biomarker Activity (AID 2283065); settings: primary human foreskin fibroblasts; actives raise or lower the signal;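 for AC50: VCAM-1 protein level quantified by ELISA after 24 h chemical exposure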
Procedure, shortened: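 Human foreskin fibroblast primary cells dosed with chemical, VCAM-1 measured by ELISA at 24 h. Bidirectional curve fitting relative to DMSO as negative control/baseline.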

[6] = read-out: Plasminogen activator inhibitor-1 (PAI1), SERPINE1 (gene 5054); assay: BSK_hDFCGF_PAI1: BioMAP Diversity Plus: hDFCGF Assay for Plasminogen activator inhibitor-1 (PAI1) Biomarker Activity (AID 2283066); settings: primary human foreskin fibroblasts; actives raise or lower the signal
Procedure, shortened: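 Fibroblasts from human foreskin were treated with test chemical. After 24 h, PAI-1 was measured by ELISA. Activity was fitted in both directions relative to DMSO.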

[7] = read-out: Interferon-gamma inducible Protein 10 (IP10), CXCL10 (gene 3627); assay: BSK_KF3CT_IP10: BioMAP Diversity Plus: KF3CT Assay for Interferon-gamma inducible Protein 10 (IP10) Biomarker Activity (AID 2283068); settings: primary human keratinocytes with fibroblasts; actives raise or lower the signal
Procedure, shortened: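 Signal is secreted/surface IP-10 by ELISA in a human primary skin co-culture of keratinocytes and foreskin fibroblasts, taken 24 h post-dosing; DMSO served as negative control.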

[8] = BSK_KF3CT_SRB: Viability Assessment in the BioMAP Diversity Plus: KF3CT Assay (AID 2283069); settings: primary human keratinocytes with fibroblasts;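 note: total protein by sulforhodamine B staining as a cytotoxicity measure; read 24 h after compound addition; fitted for both signal gain and loss against DMSO baseline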
Procedure, shortened: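 SRB read-out at 560 nm (0.1% stain, TCA-fixed cells) gauges overt cytotoxicity in a human skin keratinocyte–fibroblast co-culture 24 h post-dosing. Signal change was fitted bidirectionally relative to DMSO control.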

[9] = read-out: Intercellular Adhesion Molecule 1 (ICAM1), ICAM1 (gene 3383); assay: BSK_KF3CT_ICAM1: BioMAP Diversity Plus: KF3CT Assay for Intercellular Adhesion Molecule 1 (ICAM1) Biomarker Activity (AID 2283067); settings: primary human keratinocytes with fibroblasts; actives raise or lower the signal
Procedure, shortened: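 Human keratinocyte–foreskin fibroblast co-culture was treated for 24 h. Cell-surface ICAM-1 was quantified by ELISA, fitted bidirectionally relative to DMSO. Cytotoxicity was checked in parallel cultures by SRB total-protein staining.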

Measured: AC50

O=c1c(O)c(-c2ccc(O)c(O)c2)oc2cc(O)cc(O)c12
inactive: [4] | [5] | [6]
active: [1] 7.26 µM | [2] 12.2 µM | [3] 7.18 µM | [7] 17.6 µM | [8] 14.2 µM

CC1(C)NC(=O)NC1=O
inactive: all assays above

FC(F)(F)C(F)(F)C(F)(F)C(F)(F)C(F)(F)C(F)(F)CCI
inactive: all assays above

Cc1cccc(C)c1O
inactive: all assays above

OC[C@@H](O)[C@@H](O)[C@H](O)[C@H](O)CO
inactive: all assays above

CN1CCN(Cc2cc(-c3ccc4[nH]c(=O)oc4c3)co2)[C@@H](c2ccc(F)cc2)C1
active: [1] 8.77 µM | [2] 17.6 µM | [6] 11.8 µM
inactive: all other assays above

CCCCN(CCCC)CCCC
not listed: [8]
inactive: all other assays above

Oc1ccc2ccccc2c1N=Nc1ccccc1
active: [6] 0.855 µM
not listed: [8]
inactive: all other assays above

Cc1ccc(C)c(O)c1C
inactive: all assays above

Cc1ccc(C)c(C)c1
inactive: all assays above

CCCCCCCCCCC
inactive: all assays above

COc1ccc2c(c1)c(CC(=O)O)c(C)n2C(=O)c1ccc(Cl)cc1
not listed: [8]
inactive: all other assays above

c1cc(-c2ccncc2)ccn1
inactive: all assays above

NCCO
inactive: all assays above

Cc1oc(-c2ccccc2)nc1CCOc1cccc2c1ccn2CCC(=O)O
not listed: [8]
inactive: all other assays above

CC(=O)OC/C=C(\C)CCC=C(C)C
inactive: all assays above

O=[N+]([O-])C(CO)(CO)CO
inactive: all assays above

COc1cc(C=O)ccc1O
inactive: all assays above

O=C(O)Cc1ccccc1Nc1c(Cl)cccc1Cl
inactive: all assays above

O=C(N[C@@H](Cc1ccccc1)[C@@H](O)C(=O)N1C[C@@H](O)[C@@H](O)C1)c1cc2cc(Cl)ccc2[nH]1
not listed: [8]
inactive: all other assays above

C1CCC(SSC2CCCCC2)CC1
active: [1] 20 µM | [2] 32.2 µM | [5] 38.4 µM | [6] 30.8 µM | [7] 30 µM
inactive: [3] | [4] | [9] | [8]

CCCCCCCCCCCCCCCCCC(=O)O
not listed: [8]
inactive: all other assays above

COCCOC[C@H](CC1(C(=O)NC2CCC(C(=O)O)CC2)CCCC1)C(=O)Oc1ccc2c(c1)CCC2 (stereo not given in full)
inactive: all assays above
